# Results from the supplement of paper PMC8728848.
# Shown is part of a subset that was picked to be rich in the strongest signals.
# B1: CSA (Cytisus scoparius), P29257 (protein)
# chain: SEELSFSFTKFKTDQKNLILQRDALITPTGKLQLTTVENGKPAAYSLGRALYSTPIHIWDKSTGDEASFATFFSFVISDAPNPSTAATDGLAFFLAPADTQPQSAGGYLGLFEKDSSYNSSNQIVAVEFDTYYNSAWDPQTNPHIGIDVNTIKSKKVSSWGFKNGNVATVLITYQPSSKSLVASLVYPSGQTSDKTSYIISANVDLKATVPEWVRIGFSATTGQTDNYIETHDILSWSFKSKLPATKN
# Columns and labels:
# Assay in all cases: glycan array binding signal (z-score within array); higher = stronger binding
# Settings in all cases: glycan notation: IUPAC condensed, linker removed
# [1] = biological target: Fuc(a1-2)Gal(b1-3)GalNAc(b1-4)[Neu5Ac(a2-3)]Gal(b1-4)Glc
# Procedure, shortened: (§1)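 The Consortium for Functional Glycomics database supplied 3228 glycan arrays, of which those lacking an available protein sequence were dropped. The binding signal, a within-array Z-score, was averaged across arrays of the same protein sequence and across linkers. Negative scores can be read as non-binding.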
# [2] = biological target: Fuc(a1-2)Gal6S(b1-3)GlcNAc6S
# Procedure, shortened: as §1
# [3] = biological target: Fuc(a1-2)[Gal(a1-3)]Gal(b1-4)[Fuc(a1-3)]Glc
# Procedure, shortened: as §1
# [4] = biological target: Fuc(a1-2)[GalNAc(a1-3)]Gal(b1-3)GlcNAc(b1-6)GalNAc
# Procedure, shortened: as §1
# [5] = biological target: Fuc(a1-2)[GalNAc(a1-3)]Gal(b1-4)GlcNAc(b1-3)Gal(b1-4)GlcNAc(b1-3)Gal(b1-4)GlcNAc
# Procedure, shortened: as §1
# [6] = biological target: Fuc(a1-2)[GalNAc(b1-3)]Gal
# Procedure, shortened: as §1
# [7] = biological target: Fuc(a1-3)[Gal3S(b1-4)]Glc
# Procedure, shortened: as §1
# Fuc(b1-3)GlcNAc = biological target: Fuc(b1-3)GlcNAc
# Procedure, shortened: as §1
# Gal(a1-3)Gal(b1-4)Glc = biological target: Gal(a1-3)Gal(b1-4)Glc
# Procedure, shortened: as §1
# [8] = biological target: Gal(a1-3)[Gal(a1-4)]Gal(b1-4)GlcNAc
# Procedure, shortened: as §1
# [9] = biological target: Gal(a1-4)Gal(b1-4)GlcNAc(b1-2)Man(a1-3)[Gal(a1-4)Gal(b1-4)GlcNAc(b1-2)Man(a1-6)]Man(b1-4)GlcNAc(b1-4)GlcNAc
# Procedure, shortened: as §1
# Gal(b1-3)GalNAc = biological target: Gal(b1-3)GalNAc
# Procedure, shortened: as §1
# [10] = biological target: Gal(b1-3)GalNAc(b1-3)Gal(a1-4)Gal(b1-4)Glc
# Procedure, shortened: as §1
# [11] = biological target: Gal(b1-3)GlcNAc(b1-3)Gal(b1-4)GlcNAc(b1-2)Man(a1-3)[Gal(b1-3)GlcNAc(b1-3)Gal(b1-4)GlcNAc(b1-2)Man(a1-6)]Man(b1-4)GlcNAc(b1-4)GlcNAc
# Procedure, shortened: as §1
# [12] = biological target: Gal(b1-4)GlcNAc(b1-3)Gal(b1-4)GlcNAc(b1-3)GalNAc
# Procedure, shortened: as §1
# [13] = biological target: Gal(b1-4)GlcNAc(b1-3)GalNAc
# Procedure, shortened: as §1
# Gal3S6S(b1-4)GlcNAc = biological target: Gal3S6S(b1-4)GlcNAc
# Procedure, shortened: as §1
# GalNAc(a1-3)Gal = biological target: GalNAc(a1-3)Gal
# Procedure, shortened: as §1
# GalNAc(b1-3)Gal = biological target: GalNAc(b1-3)Gal
# Procedure, shortened: as §1
# [14] = biological target: GalNAc(b1-3)Gal(a1-4)Gal(b1-4)GlcNAc
# Procedure, shortened: as §1
# [15] = biological target: GalNAc(b1-3)Gal(a1-4)Gal(b1-4)GlcNAc(b1-3)Gal(b1-4)Glc
# Procedure, shortened: as §1
# [16] = biological target: GalNAc(b1-3)Gal(a1-6)Gal(b1-4)Glc
# Procedure, shortened: as §1
# GalNAc(b1-4)GlcNAc = biological target: GalNAc(b1-4)GlcNAc
# Procedure, shortened: as §1
# [17] = biological target: GalNAc(b1-4)GlcNAc(b1-2)Man
# Procedure, shortened: as §1
# [18] = biological target: GalNAc(b1-4)GlcNAc(b1-2)Man(a1-3)[GalNAc(b1-4)GlcNAc(b1-2)Man(a1-6)]Man(b1-4)GlcNAc(b1-4)GlcNAc
# Procedure, shortened: as §1
# [19] = biological target: GalNAc(b1-4)GlcNAc(b1-3)GalNAc(b1-4)GlcNAc
# Procedure, shortened: as §1
# GalNAc(b1-4)GlcNAc6S = biological target: GalNAc(b1-4)GlcNAc6S
# Procedure, shortened: as §1
# [20] = biological target: Glc(a1-4)Glc(a1-4)Glc(a1-4)Glc
# Procedure, shortened: as §1
# [21] = biological target: GlcNAc(b1-2)Man(a1-3)[GlcNAc(b1-2)Man(a1-6)]Man(b1-4)GlcNAc(b1-4)[Fuc(a1-6)]GlcNAc
# Procedure, shortened: as §1
# [22] = biological target: GlcNAc(b1-2)Man(a1-3)[GlcNAc(b1-4)][GlcNAc(b1-2)Man(a1-6)]Man(b1-4)GlcNAc(b1-4)GlcNAc
# Procedure, shortened: as §1
# [23] = biological target: GlcNAc(b1-2)[GlcNAc(b1-4)]Man(a1-3)[GlcNAc(b1-4)][GlcNAc(b1-2)[GlcNAc(b1-6)]Man(a1-6)]Man(b1-4)GlcNAc(b1-4)[Fuc(a1-6)]GlcNAc
# Procedure, shortened: as §1
# [24] = biological target: GlcNAc(b1-4)Gal(b1-4)GlcNAc
# Procedure, shortened: as §1
# [25] = biological target: Man(a1-2)Man(a1-3)[Man(a1-2)Man(a1-6)]Man
# Procedure, shortened: as §1
# [26] = biological target: Man(a1-2)Man(a1-6)[Man(a1-3)]Man(a1-6)[Man(a1-2)Man(a1-2)Man(a1-3)]Man
# Procedure, shortened: as §1
# [27] = biological target: Man(a1-3)[Man(a1-6)]Man(b1-4)GlcNAc(b1-4)GlcNAc
# Procedure, shortened: as §1
# [28] = biological target: Man(a1-3)[Man(a1-6)]Man(b1-4)GlcNAc(b1-4)[Fuc(a1-6)]GlcNAc
# Procedure, shortened: as §1
# [29] = biological target: Neu5Ac(a2-3)Gal(b1-3)GalNAc(b1-4)[Neu5Ac(a2-3)]Gal(b1-4)Glc
# Procedure, shortened: as §1
# [30] = biological target: Neu5Ac(a2-3)Gal(b1-3)GlcNAc(b1-6)GalNAc
# Procedure, shortened: as §1
# [31] = biological target: Neu5Ac(a2-3)Gal(b1-3)[Neu5Ac(a2-6)]GalNAc
# Procedure, shortened: as §1
# [32] = biological target: Neu5Ac(a2-3)Gal(b1-3)[Neu5Ac(a2-6)]GlcNAc(b1-3)[Fuc(a1-3)[Gal(b1-4)]GlcNAc(b1-6)]Gal(b1-4)Glc
# Procedure, shortened: as §1
# [33] = biological target: Neu5Ac(a2-3)Gal(b1-4)GlcNAc(b1-3)Gal(b1-4)GlcNAc(b1-3)GalNAc
# Procedure, shortened: as §1
# [34] = biological target: Neu5Ac(a2-6)Gal(b1-4)GlcNAc(b1-3)[Neu5Ac(a2-6)Gal(b1-4)GlcNAc(b1-6)]GalNAc
# Procedure, shortened: as §1
# [35] = biological target: Neu5Ac(a2-6)Gal(b1-4)GlcNAc(b1-6)GalNAc
# Procedure, shortened: as §1
# [36] = biological target: Neu5Ac(a2-8)Neu5Ac(a2-8)Neu5Ac(a2-8)Neu5Ac(a2-3)[GalNAc(b1-4)]Gal(b1-4)Glc
# Procedure, shortened: as §1
# [37] = biological target: Neu5Gc(a2-3)Gal(b1-3)[Fuc(a1-4)]GlcNAc
# Procedure, shortened: as §1
binder,measurement,setting,value
B1,glycan array binding signal (z-score),[1],-0.177
same,glycan array binding signal (z-score),[2],-0.196
same,glycan array binding signal (z-score),[3],-0.201
same,glycan array binding signal (z-score),[4],-0.214
same,glycan array binding signal (z-score),[5],-0.012
same,glycan array binding signal (z-score),[6],4.5
same,glycan array binding signal (z-score),[7],-0.165
same,glycan array binding signal (z-score),Fuc(b1-3)GlcNAc,-0.186
same,glycan array binding signal (z-score),Gal(a1-3)Gal(b1-4)Glc,-0.157
same,glycan array binding signal (z-score),[8],-0.124
same,glycan array binding signal (z-score),[9],-0.162
same,glycan array binding signal (z-score),Gal(b1-3)GalNAc,-0.159
same,glycan array binding signal (z-score),[10],0.019
same,glycan array binding signal (z-score),[11],-0.157
same,glycan array binding signal (z-score),[12],0.306
same,glycan array binding signal (z-score),[13],-0.162
same,glycan array binding signal (z-score),Gal3S6S(b1-4)GlcNAc,-0.186
same,glycan array binding signal (z-score),GalNAc(a1-3)Gal,3.51
same,glycan array binding signal (z-score),GalNAc(b1-3)Gal,2.98
same,glycan array binding signal (z-score),[14],3.35
same,glycan array binding signal (z-score),[15],2.76
same,glycan array binding signal (z-score),[16],4.13
same,glycan array binding signal (z-score),GalNAc(b1-4)GlcNAc,6.99
same,glycan array binding signal (z-score),[17],8.12
same,glycan array binding signal (z-score),[18],3.25
same,glycan array binding signal (z-score),[19],12.4
same,glycan array binding signal (z-score),GalNAc(b1-4)GlcNAc6S,9.73
same,glycan array binding signal (z-score),[20],-0.19
same,glycan array binding signal (z-score),[21],-0.139
same,glycan array binding signal (z-score),[22],-0.238
same,glycan array binding signal (z-score),[23],-0.166
same,glycan array binding signal (z-score),[24],-0.213
same,glycan array binding signal (z-score),[25],-0.234
same,glycan array binding signal (z-score),[26],-0.179
same,glycan array binding signal (z-score),[27],-0.142
same,glycan array binding signal (z-score),[28],-0.225
same,glycan array binding signal (z-score),[29],-0.247
same,glycan array binding signal (z-score),[30],-0.235
same,glycan array binding signal (z-score),[31],-0.159
same,glycan array binding signal (z-score),[32],-0.146
same,glycan array binding signal (z-score),[33],-0.216
same,glycan array binding signal (z-score),[34],-0.172
same,glycan array binding signal (z-score),[35],-0.202
same,glycan array binding signal (z-score),[36],-0.149
same,glycan array binding signal (z-score),[37],-0.202
